# According to PubChem BioAssay AID540351 (The Scripps Research Institute Molecular Screening Center, 2011):
# Activity calls are given as the source filed them. The rule behind the calls is not given here.
# System: Imidazoline I2
# Assay: off-target receptor, channel and CYP panel, profiling panel, selectivity assay for S1P3 agonist project, biochemical, Ricerca HitProfilingScreen, CYP450 (AID 540351)
# Details: Ricerca receptor/enzyme binding panel plus CYP450, Central, at 30 µM, hits give high values
smiles,measurement,value
O=C(c1cc(C2CC2)on1)N(C1CCCCC1)C1CCCCC1,inhibition,23% (inactive)
